# Shown is part of a subset that was picked to be rich in hits.
# Dicer inh – inhibitors of Dicer pre-microRNA processing, primary screen, biochemical, cat-ELCCA, chemiluminescence; Endoribonuclease Dicer (Homo sapiens), Q9UPY3; cat-ELCCA pre-miR-21 Dicer processing; stronger effect = higher value; z-score at 25 µM; 47,000 compounds, 6% hits; AID 1347074, 2019; in the data active = z-score above about 3, passing the limit was not always enough;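 also: plate controls were vehicle for no effect and no enzyme for full effect; higher signal means more uncleaved substrate so more Dicer inhibition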
# The depositor's hits bear a star.
SMILES,Dicer inh
C[C@@H](N)C(=O)OCc1ccccc1,-0.77
Cc1ccc(S(=O)(=O)Nc2ccc(Cl)c3cccnc23)cc1,3.2*
Nc1c(C(=O)N/N=C/c2cccs2)oc2nc(-c3ccccc3)cc(-c3ccccc3)c12,-1.1
Cc1cccc(Nc2cc(C)nc3ncnn23)c1,-0.22
COc1ccc(C2Nc3ccc(C(=O)c4ccccc4)cc3NC3=C2C(=O)CCC3)c(OC)c1 (stereo not drawn),1.9
CC(=O)OCC12COC(c3ccc(OC(C)=O)cc3)C(C(C)=CC1C)C2C (stereo not drawn),3.4*
O=C(Nc1csc2ccccc12)NC1Cc2ccccc2C1,1.6
O=C1C(=C2C(c3cccs3)C(c3ccccc3)=NN2c2ccccc2)C(=O)c2ccccc21 (stereo not drawn),-2.2
COC(=O)c1cc(NS(=O)(=O)c2ccc(Br)cc2)cc(C(=O)OC)c1,3.9*
CC(C)Cc1ccc(C(=O)/C=C/N(C)C)cc1,0.54
O=C1c2cccc3c(N4CCCC4)ccc(c23)C(=O)N1c1ccccc1,2
CCOC(=O)C1=C(C)NC2=C(C(=O)CCC2)C1c1cc(Cl)c(O)c(OC)c1 (stereo not drawn),-0.45
COC(=O)CCS(=O)(=O)c1ccc(Br)cc1,2.1
COc1ccc2oc(C(=O)c3ccc(Cl)cc3)c(N)c2c1,10
CCN1CCN(Cc2nc3c(c(=O)n(C)c(=O)n3C)n2CCN2CCOCC2)CC1,-1
COc1cccc2c1OC(c1ccc(F)cc1)C([N+](=O)[O-])=C2 (stereo not drawn),3.9*
CCOC1O[C@H]([C@@H](COCc2ccccc2)OCc2ccccc2)[C@H](OCc2ccccc2)[C@H]1O (stereo partly drawn),0.19
CC(C(=O)NNC(=O)C(C)(C)C)n1nnc(-c2cc(C(F)(F)F)cc(C(F)(F)F)c2)n1 (stereo not drawn),3.8*
Cc1ccc(C2Nn3c(C)nnc3SC2C(=O)Nc2ccc(Br)cc2C)cc1 (stereo not drawn),1.3
Cc1ccc2oc(-c3ccccc3)c(O)c(=O)c2c1,1.8
Cn1c(COC(=O)c2sc3ccccc3c2Cl)nc2ccccc21,-1.4
O=C1CC(CSc2nnnn2-c2ccccc2)=NN1c1nc2ccccc2[nH]1,-2.3
CCOC(=O)c1cc(CSc2n[nH]c(=O)n2-c2ccccc2)on1,-0.14
O=C(ON=C1CC2CCCC(C1)N2Cc1ccccc1)c1ccc(F)cc1,3.1*
COc1cc(OC)cc(C(=O)Nc2nc3c(s2)CCc2cc(OC)ccc2-3)c1,0.56
SMILES,Dicer inh
CC(=O)Nc1ccc(NC(=O)CCCC(=O)O)cc1,-2.4
COc1cc(NC(=S)N(C)C)cc(OC)c1,0.37
COc1ccc(O)c(C2=NN3C(C2)c2cc(Cl)ccc2OC3c2ccsc2)c1 (stereo not drawn),1.1
O=C(c1ccncc1)N(c1ccc2oc(=O)sc2c1)S(=O)(=O)c1ccc(F)cc1,3.2*
O=C1CC(C(=O)Nc2cccc(Cl)c2)n2c(nc3ccccc32)N1 (stereo not drawn),1.3
C(=N\Nc1ncnc2sc(-c3ccccc3)cc12)/c1cccs1,1.1
Nc1nc(-c2ccncc2)nc2sc3c(c12)CCCCC3,4.1*
O=C(Cn1cc(C(=O)c2ccco2)c2ccccc21)NCCc1c[nH]c2ccccc12,4*
CC(=O)CSc1nc(SCC(C)=O)c2c3c(sc2n1)CCC3,-0.68
CCCSc1sc(C(=O)OCC)c2c1C(=O)CCC2,-0.61
CCOC(=O)/C(C#N)=C/c1ccccc1C,0.5
CCOc1cc(/C=C(\C#N)C(N)=O)ccc1O,-0.96
CCOC(=O)c1csc(-c2cn(-c3ccccc3)c(=O)n(C)c2=O)n1,0.68
CCOC(=O)Cc1nc2ccccc2o1,2
Cn1c(=O)c2c(nc(NCCCn3ccnc3)n2Cc2ccc(F)cc2)n(C)c1=O,3.5*
CS(=O)(=O)c1nc2ccccc2s1,0.11
O=C(Oc1c(-c2ccccc2)c(=O)n2c3c(cccc13)CC2)c1ccccc1,-2
Cc1nn(CCC#N)c(C)c1Cc1c(Cl)cccc1Cl,-0.91
Fc1cccc(Cl)c1CSc1ccc(C(F)(F)F)cn1,0.24
O=c1oc(Nc2ccccc2)nc2ccccc12,3.6*
CN(C)c1ccc(/C=N/N=C(\C(=O)c2ccccc2)c2ccccc2)cc1,1.4
Oc1ccc(O)c(Sc2nnnn2-c2ccccc2)c1,3.2*
O=C(CSc1nnnn1-c1ccccc1)c1ccccc1,0.17
CC1CCc2c(sc3ncn(CC(=O)O)c(=O)c23)C1 (stereo not drawn),2.9
O=c1c(Cc2ccc(Cl)cc2Cl)c(-c2ccccc2)sc2ccccc12,-2.3
SMILES,Dicer inh
Nc1ccc2nc(CCCc3nc4ccccc4s3)[nH]c2c1,-1.4
Nc1nc(SCC(=O)c2ccc(Cl)cc2)n[nH]1,0.66
COc1ccc(OCc2nc3ccccc3n2CCOc2ccccc2)cc1,-0.12
CC(=O)Nc1ccc(NCN2C(=O)c3ccccc3C2=O)cc1,-0.7
Oc1ccc(Cl)cc1C1=NN2C(C1)c1ccccc1OC2c1ccsc1 (stereo not drawn),6.7*
CC1(C)CC(=O)C=C(SCc2ccc(Cl)cc2)S1,4*
COc1cc(N=C(N)N=C(N)N)cc(OC)c1,0.32
CCOC(=O)CC(=O)CSc1nnc(NC(=O)c2ccc(C)cc2)s1,-1.4
Cc1cc(=O)[nH]c(Cc2c(Cl)cccc2Cl)n1,-2.1
COC(=O)CCC(=O)Nc1ccc(C)cc1,-0.19
COc1ccc(-c2cc3ncc(C(=O)c4cc(F)ccc4O)cn3n2)cc1,-1.6
CCOC(=O)c1noc(C)c1-c1csc(N/N=C/c2ccccc2)n1,0.39
Cc1ccc(C(C)C)c(OCCCN2C(=O)C(=O)c3cccc(C)c32)c1,0.44
CC(C)N(CCO)S(=O)(=O)c1ccc(N)cc1,1.1
CC1=CC(C)(C)Nc2ccc(OC(=O)COc3ccccc3)cc21,-3.4
Fc1cccc(Cl)c1Cn1nnc(-c2cc(C(F)(F)F)cc(C(F)(F)F)c2)n1,0.81
COC(=O)c1sccc1-c1ccc(/C(C)=N\NC(=S)Nc2ccc(Cl)cc2Cl)o1,2.1
CCOc1nc(C)ccc1-c1noc(-c2ccccc2Cl)n1,0.5
COc1ccc(C2Nc3ccc(C)cc3-c3cc(C)nn32)c(OC)c1 (stereo not drawn),0.75
Cc1ccccc1CSc1nnc(CCN)o1,-0.12
O=C(Cc1cccs1)N1c2ccccc2Sc2ccccc21,0.57
CC(=O)Oc1cc2sc(=O)oc2c2ccccc12,-4.4
CCN1C(=O)c2cccc3c(S(=O)(=O)N(C)c4ccccc4)ccc1c23,0.06
Cc1ccc(S(=O)(=O)Nc2cc(C)c(Br)cc2NS(=O)(=O)c2ccc(C)cc2)cc1,7.2
O=C(NC(=S)NCCc1ccccn1)c1ccccc1,3.1*
SMILES,Dicer inh
N#CCC(=O)Nc1ccccc1Oc1cc(Cl)ccc1Cl,0.92
N#CCCN(Cc1cccs1)S(=O)(=O)c1cccs1,1.2
Cc1cc(C)cc(OCc2nc(Cc3ccc(Cl)cc3)no2)c1,-0.85
Cc1cc(Br)cnc1N=CN(C)C,3*
COC(=O)c1c(C)oc(C)c1S(=O)(=O)NC1CCCCCCCCCCC1,2.2
CC(=O)C(C)(C)OC(=O)NCc1cccs1,-3.2
CC1CCN(C(=O)c2nn3c(c2Cl)NC(c2ccco2)CC3C(F)(F)F)CC1 (stereo not drawn),4*
Cc1cc(-c2nnc(CSc3nnc(NC(=O)c4ccccc4F)s3)o2)ccc1[N+](=O)[O-],0.1
